Test results from PubChem BioAssay (Tox21).
Where “and” joins values, the source holds several entries; their conditions need not be identical. Identical values can stand only once. Calls of active or inactive are those of the source. Unless noted, calls come from the whole dose curve; as a rule, active = well fitted curve in the direction sought with a large enough effect in the repeat runs; inconclusive = weak or mixed curves; inactive = no such curve, though single readings can be large; an effect the other way counts as inactive or inconclusive.

Columns and labels:
[1] = qHTS assay to identify small molecule antagonists of the glucocorticoid receptor (GR) signaling pathway - cell viability counter screen (AID 720693); note: nearly all actives have a fitted effect of over 55% in size
[2] = qHTS assay for identifying genotoxic compounds that show differential cytotoxicity against isogenic chicken DT40 cell lines with known DNA damage response pathways - wild type cell line (AID 743012); note: nearly all actives have a fitted effect of over 60% in size; note: potency is the fitted concentration of half-maximal effect
How it was run: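 Cells (DT40 wild type, 300/well) are treated with DMSO-dissolved compounds after a ~0.5 h pre-incubation and kept 40 h at 37 C/5% CO2. Viability is then measured by CellTiter-Glo luminescence following 30 min at room temperature.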

[3] = qHTS assay for identifying genotoxic compounds that show differential cytotoxicity against isogenic chicken DT40 cell lines with known DNA damage response pathways - Rev3 mutant cell line (AID 743014); note: nearly all actives have a fitted effect of over 55% in size; note: potency is the fitted concentration of half-maximal effect
[4] = qHTS assay to identify small molecule antagonists of the androgen receptor (AR) signaling pathway using the MDA cell line - cell viability counter screen (AID 743041; note: nearly all actives have a fitted effect of over 45% in size)
How it was run: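 Same-well cytotoxicity was assessed by CellTiter-Fluor in MDA-kb2 AR-luc cells after 16 h of compound treatment under R1881 agonism.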

[5] = qHTS assay to identify small molecule antagonists of the thyroid receptor (TR) signaling pathway - cell viability counter screen (AID 743064); note: nearly all actives have a fitted effect of over 50% in size; note: potency is the fitted concentration of half-maximal effect
How it was run: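 Same-well viability check: GH3.TRE-Luc cells stimulated with 1 nM T3 alongside test compound for 23.5 h, followed by CellTiter-Fluor fluorescence.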

[6] = qHTS assay to identify small molecule antagonists of the thyroid receptor (TR) signaling pathway (AID 743065); note: nearly all actives have a fitted effect of over 55% in size; note: potency is the fitted concentration of half-maximal effect
How it was run: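 GH3.TRE-Luc rat pituitary cells (two TREs driving luciferase) were dosed with compound, then stimulated with 1 nM T3 (final) for 23.5 h at 37 C. ONE-Glo luminescence was the read-out, with CellTiter-Fluor fluorescence as the cytotoxicity counter-screen.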

[7] = system: thyroid hormone receptor (rat, GH3 cells); experiment: qHTS assay to identify small molecule agonists of the thyroid receptor (TR) signaling pathway (AID 743066; calls by dose curve)
[8] = target: Estrogen receptor (Homo sapiens) (UniProt P03372); experiment: qHTS assay to identify small molecule antagonists of the estrogen receptor alpha (ER-alpha) signaling pathway (AID 743069; active = well fitted curve in the direction sought with a large enough effect in the signal ratio in the repeat runs, not every such curve was filed as active; inconclusive = weak or mixed curves, or effect the other way; inactive = no such curve, though single readings can be large or run the other way; the % refers to the signal ratio; note: potency is the fitted concentration of half-maximal effect)
How it was run: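 Reporter cells (ER-alpha-bla, HEK293 background) are conditioned overnight in stripped-serum medium (2% charcoal-stripped FBS). Compound and 17beta-estradiol exposure runs 18 hr at 37C, 5% CO2.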

[9] = qHTS assay to identify small molecule antagonists of the estrogen receptor alpha (ER-alpha) signaling pathway - cell viability counter screen (AID 743074; calls by dose curve;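 note: HEK293 cells carrying ER-alpha-UAS-bla reporter stimulated with 17beta-estradiol; nearly all actives have a fitted effect of over 45% in size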)
[10] = target: Estrogen receptor (Homo sapiens) (UniProt P03372); experiment: qHTS assay to identify small molecule agonists of the estrogen receptor alpha (ER-alpha) signaling pathway (AID 743075; calls by dose curve;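 note: HEK293 GripTite cells with ER-alpha and UAS-driven beta-lactamase reporter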; note: potency is the fitted concentration of half-maximal effect)
[11] = target: Estrogen receptor (Homo sapiens) (UniProt P03372); experiment: qHTS assay to identify small molecule agonists of the estrogen receptor alpha (ER-alpha) signaling pathway using the BG1 cell line (AID 743079); conditions: BG1Luc4E2 cells, ERE-luciferase agonist, 22 h; activation: at 70.3 µM (top of the series); note: nearly all actives have a fitted effect of over 20% in size; note: potency is the fitted concentration of half-maximal effect
[12] = qHTS assay to identify small molecule antagonists of the estrogen receptor alpha (ER-alpha) signaling pathway using the BG1 cell line (AID 743080; calls by dose curve;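 note: BG1 cells stimulated with 17beta-estradiol alongside compound; nearly all actives have a fitted effect of over 25% in size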; note: potency is the fitted concentration of half-maximal effect)
How it was run: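 Readout is ONE-Glo luminescence, taken 30 min at room temperature after reagent addition, preceded by a CellTiter-Fluor viability read; BG1-Luc-4E2 cells had received compound and 17beta-estradiol for 21.5 h at 37 C.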

[13] = qHTS assay to identify small molecule antagonists of the estrogen receptor alpha (ER-alpha) signaling pathway using the BG1 cell line - cell viability counter screen (AID 743081);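 note: compound given together with 17beta-estradiol as the ER stimulus; nearly all actives have a fitted effect of over 45% in size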
Aromatase (Homo sapiens) = Aromatase (Homo sapiens) (UniProt P11511); experiment: qHTS assay to identify aromatase inhibitors (AID 743083); note: nearly all actives have a fitted effect of over 55% in size; note: potency is the fitted concentration of half-maximal effect
[14] = qHTS assay for identifying genotoxic compounds that show differential cytotoxicity against isogenic chicken DT40 cell lines with known DNA damage response pathways - Rad54/Ku70 mutant cell line (AID 743015); note: nearly all actives have a fitted effect of over 60% in size; note: potency is the fitted concentration of half-maximal effect
[15] = qHTS assay to identify small molecule antagonists of the androgen receptor (AR) signaling pathway - cell viability counter screen (AID 743033; note: nearly all actives have a fitted effect of over 45% in size)
[16] = target: Androgen receptor (Homo sapiens) (UniProt P10275); experiment: qHTS assay to identify small molecule agonists of the androgen receptor (AR) signaling pathway using the MDA cell line (AID 743040; note: nearly all actives have a fitted effect of over 20% in size)
How it was run: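 Human breast carcinoma MDA-kb2 reporter cells (MMTV-luc, AR/GR elements) were treated for 16 h at 37C in 0% CO2 following a 5 h settling period. Signal was quantified by ONE-Glo luminescence.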

[17] = target: Androgen receptor (Homo sapiens) (UniProt P10275); experiment: qHTS assay to identify small molecule antagonists of the androgen receptor (AR) signaling pathway using the MDA cell line (AID 743042; note: nearly all actives have a fitted effect of over 55% in size)
How it was run: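 MDA-kb2 breast carcinoma cells carrying MMTV-luciferase (AR/GR responsive) were co-treated with compounds and the agonist R1881 for 16 h at 37C. Inhibition read as ONE-Glo luminescence; CellTiter-Fluor fluorescence measured in parallel for cytotoxicity.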
% is set by controls: 0 for no effect and ±100 for the full control effect.

Sequence of Estrogen receptor (Homo sapiens) (P03372 whole entry, looked up): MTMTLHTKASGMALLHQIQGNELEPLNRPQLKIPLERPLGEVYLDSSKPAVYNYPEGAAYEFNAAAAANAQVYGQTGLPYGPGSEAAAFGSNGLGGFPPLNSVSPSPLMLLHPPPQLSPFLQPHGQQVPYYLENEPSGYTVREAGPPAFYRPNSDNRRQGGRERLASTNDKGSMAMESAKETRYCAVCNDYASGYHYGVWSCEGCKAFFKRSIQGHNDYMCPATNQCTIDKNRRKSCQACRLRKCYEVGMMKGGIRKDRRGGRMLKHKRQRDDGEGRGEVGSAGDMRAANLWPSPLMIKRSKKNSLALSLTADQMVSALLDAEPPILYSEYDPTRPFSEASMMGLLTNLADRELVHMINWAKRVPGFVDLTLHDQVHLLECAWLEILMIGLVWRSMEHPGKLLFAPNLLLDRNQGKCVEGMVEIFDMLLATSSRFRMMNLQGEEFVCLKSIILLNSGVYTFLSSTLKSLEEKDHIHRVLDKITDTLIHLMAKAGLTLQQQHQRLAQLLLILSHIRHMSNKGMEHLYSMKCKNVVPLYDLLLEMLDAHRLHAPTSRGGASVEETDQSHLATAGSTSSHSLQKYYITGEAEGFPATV
Sequence of Aromatase (Homo sapiens) (P11511 whole entry, looked up): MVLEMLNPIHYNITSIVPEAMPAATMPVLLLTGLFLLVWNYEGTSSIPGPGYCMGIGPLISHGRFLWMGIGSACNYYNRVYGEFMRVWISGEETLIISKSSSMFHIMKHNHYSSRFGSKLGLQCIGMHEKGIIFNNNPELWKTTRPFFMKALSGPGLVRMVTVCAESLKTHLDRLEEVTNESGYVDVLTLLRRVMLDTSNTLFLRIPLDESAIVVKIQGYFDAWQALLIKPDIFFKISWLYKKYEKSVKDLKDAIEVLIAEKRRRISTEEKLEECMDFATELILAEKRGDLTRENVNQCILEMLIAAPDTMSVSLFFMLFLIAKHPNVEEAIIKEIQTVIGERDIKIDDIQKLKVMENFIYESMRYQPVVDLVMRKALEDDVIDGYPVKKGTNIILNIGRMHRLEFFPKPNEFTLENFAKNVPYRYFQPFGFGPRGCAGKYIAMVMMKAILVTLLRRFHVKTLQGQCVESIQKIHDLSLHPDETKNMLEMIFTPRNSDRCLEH
Sequence of Androgen receptor (Homo sapiens) (P10275 whole entry, looked up): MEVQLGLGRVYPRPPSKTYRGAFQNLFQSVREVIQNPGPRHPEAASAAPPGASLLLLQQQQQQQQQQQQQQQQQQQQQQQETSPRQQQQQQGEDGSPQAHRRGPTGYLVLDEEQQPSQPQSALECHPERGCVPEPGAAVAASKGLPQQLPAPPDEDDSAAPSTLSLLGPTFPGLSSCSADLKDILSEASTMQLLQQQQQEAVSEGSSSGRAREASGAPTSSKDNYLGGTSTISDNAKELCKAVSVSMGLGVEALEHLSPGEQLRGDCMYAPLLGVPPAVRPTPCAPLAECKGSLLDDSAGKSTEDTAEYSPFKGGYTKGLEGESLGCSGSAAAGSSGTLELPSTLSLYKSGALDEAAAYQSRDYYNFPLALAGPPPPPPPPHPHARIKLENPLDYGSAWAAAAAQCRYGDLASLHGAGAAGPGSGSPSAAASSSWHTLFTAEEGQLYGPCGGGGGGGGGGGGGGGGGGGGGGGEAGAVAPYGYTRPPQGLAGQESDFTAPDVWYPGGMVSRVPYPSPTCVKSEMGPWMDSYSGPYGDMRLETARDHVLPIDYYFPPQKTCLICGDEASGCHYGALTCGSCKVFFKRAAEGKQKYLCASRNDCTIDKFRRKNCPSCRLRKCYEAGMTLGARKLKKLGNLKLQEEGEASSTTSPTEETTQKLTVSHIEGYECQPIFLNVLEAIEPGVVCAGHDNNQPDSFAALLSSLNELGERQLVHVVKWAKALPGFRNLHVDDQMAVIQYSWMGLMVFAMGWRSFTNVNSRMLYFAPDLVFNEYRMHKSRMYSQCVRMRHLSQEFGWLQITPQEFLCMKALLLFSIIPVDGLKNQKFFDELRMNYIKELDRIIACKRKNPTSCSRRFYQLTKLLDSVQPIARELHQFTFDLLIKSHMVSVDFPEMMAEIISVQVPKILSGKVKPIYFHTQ

COC(=O)CC(=O)C(C)(C)C
inactive: Potency [1] | Potency [2] | Potency [4] | Potency [5] | Potency [6] | outcome [7] | Potency [8] | Potency [9] | Potency [10] | Potency [11] | Potency [12] | Potency [13] | Potency (Aromatase (Homo sapiens))
active: Potency [3] 61.1 µM

Cc1oc(C)c(C(=O)Nc2ccccc2)c1C
inactive: Potency [1] | Potency [5] | outcome [7] | Potency [10]
active: Potency [2] 13.7 µM | Potency [3] 10.9 µM | Potency [14] 13.7 µM | Potency [6] 24.3 µM | Potency (Aromatase (Homo sapiens)) 13.7 µM

CCOC(=O)[C@@H](C)Oc1ccc(Oc2nc3ccc(Cl)cc3o2)cc1
active: Potency [2] 68.6 µM | Potency [14] 61.1 µM
inactive: Potency [1] | Potency [15] | Potency [16] | Potency [4] | Potency [5] | Potency [6] | outcome [7] | Potency [9] | Potency [13] | Potency (Aromatase (Homo sapiens))

CC1(C)C(=O)N(Br)C(=O)N1Cl
inactive: Potency [1] | Potency [15] | Potency [4] | Potency [6] | outcome [7] | Potency [9] | Potency [13] | Potency (Aromatase (Homo sapiens))
active: Potency [2] 61.1 µM | Potency [3] 61.1 µM

Cc1cc(C(=C2C=CC(=Nc3ccc(S(=O)(=O)O)cc3S(=O)(=O)O)C=C2)c2ccc(Nc3ccc(S(=O)(=O)O)cc3)cc2)ccc1N
inactive: Potency [1] | Potency [2] | Potency [3] | Potency [15] | Potency [5] | Potency [6] | outcome [7] | Potency [8] | Potency [9] | Potency [10] | Potency [11] | Potency [12] | Potency [13] | Potency (Aromatase (Homo sapiens))

COc1ccc(C(=O)c2cccc(O)c2)c(OC)c1
inactive: Potency [1] | Potency [2] | Potency [3] | Potency [15] | Potency [16] | Potency [17] | Potency [5] | outcome [7] | Potency [8] | Potency [9] | Potency [13] | Potency (Aromatase (Homo sapiens))
active: Potency [10] 24.5 µM [activator] | Potency [11] 6.84 µM | Potency [12] 68.5 µM

COCCOC(=O)C1=C(C)NC(C)=C(C(=O)OC/C=C/c2ccccc2)C1c1cccc([N+](=O)[O-])c1 (stereo unspecified)
active: Potency [2] 13.3 µM | Potency [3] 11.9 µM | Potency [14] 11.9 µM | Potency [5] 13.3 µM | Potency [6] 11.9 µM | Potency [8] 23.9 µM [inconclusive]
inactive: Potency [1] | Potency [9] | Potency [10] | Potency [12] | Potency [13]

[O]=[Bi]
inactive: viability change, negative = cytotoxic [1] -0.0549% [at 7.04 µM] | activity change, negative = cytotoxicity [2] -3.35% [at 8.52 µM] | activity, negative = cytotoxicity [3] 0.555% [at 8.53 µM] | activity change, negative = cytotoxicity [14] 2.55% [at 8.55 µM] | viability change, negative = cytotoxic [4] -2.29% [at 8.47 µM] | activity, negative = inhibition [6] -1.71% [at 8.44 µM] | activation [7] -0.257% [at 8.08 µM] | activity, negative = inhibition [8] -6.92% [at 6.71 µM] | activity, negative = cytotoxicity [9] -18.5% [at 6.72 µM] | activation [10] -1.87% [at 6.71 µM] | activity change, negative = inhibition [12] 3.19% [at 8.47 µM] | activity change, negative = cytotoxicity [13] 0.603% [at 8.47 µM] | activity, negative = inhibition (Aromatase (Homo sapiens)) 15.6% [at 8.47 µM]

Cc1ccc(/C=N/n2c(-c3ccccc3)csc2=S)cc1
active: Potency [2] 26.6 µM | Potency [14] 29.8 µM | Potency [6] 23.7 µM
inactive: Potency [1] | Potency [15] | Potency [4] | Potency [5] | outcome [7] | Potency [13]

Cc1oncc1C(=O)Nc1ccc(C(F)(F)F)cc1
inactive: Potency [1] | Potency [4] | Potency [8] | Potency [9] | Potency [10] | Potency [11] | Potency [13] | Potency (Aromatase (Homo sapiens))
active: Potency [2] 7.7 µM | Potency [3] 804 nM and 3.44 µM | Potency [14] 2.27 µM and 4.86 µM

CC(=O)OCC(=O)[C@@]12OC(C)(C)O[C@@H]1C[C@H]1[C@@H]3C[C@H](F)C4=CC(=O)C=C[C@]4(C)[C@@]3(F)[C@@H](O)C[C@@]12C
inactive: Potency [1] | Potency [2] | Potency [3] | Potency [14] | Potency [4] | Potency [9] | Potency [13] | Potency (Aromatase (Homo sapiens))

CC1=C(/C=C/C(C)=C\C=C\C(C)=C\C(=O)O)C(C)(C)CCC1
active: Potency [2] 34.4 µM | Potency [12] 0.243 µM
inactive: Potency [1] | Potency [4] | Potency [5] | Potency [6] | Potency [9] | Potency [10] | Potency [13] | Potency (Aromatase (Homo sapiens))

Cc1ccc(S)cc1
inactive: Potency [1] | Potency [15] | Potency [5] | Potency [10] | Potency [11] | Potency [12] | Potency [13] | Potency (Aromatase (Homo sapiens))
active: Potency [2] 61.1 µM

c1cc[c]([Bi]([c]2ccccc2)[c]2ccccc2)cc1
inactive: Potency [1] | Potency [15] | outcome [7] | Potency [8] | Potency [9] | Potency [10] | Potency [12] | Potency [13] | Potency (Aromatase (Homo sapiens))
active: Potency [2] 61.1 µM | Potency [14] 61.1 µM | Potency [6] 54.5 µM | Potency [11] 21.7 µM

CCC(C(=O)OCCOCCN(CC)CC)c1ccccc1 (stereo unspecified)
inactive: Potency [1] | Potency [15] | Potency [4] | Potency [6] | outcome [7] | Potency [8] | Potency [9] | Potency [10] | Potency [11] | Potency [12] | Potency [13] | Potency (Aromatase (Homo sapiens))
active: Potency [3] 10.6 µM | Potency [14] 21.1 µM

CCC(C)(O)CCC=C(C)C (stereo unspecified)
inactive: Potency [1] | Potency [2] | Potency [14] | Potency [15] | Potency [4] | Potency [6] | outcome [7] | Potency [8] | Potency [9] | Potency [10] | Potency [12] | Potency [13] | Potency (Aromatase (Homo sapiens))

CCOC(=O)c1ccccc1C
active: Potency [3] 61.1 µM
inactive: Potency [1] | Potency [15] | Potency [4] | Potency [5] | Potency [6] | outcome [7] | Potency [8] | Potency [9] | Potency [10] | Potency [11] | Potency [12] | Potency [13] | Potency (Aromatase (Homo sapiens))

O=C(C(=O)c1ccccc1)c1ccccc1
inactive: Potency [1] | Potency [3] | Potency [14] | Potency [15] | Potency [5] | Potency [6] | outcome [7] | Potency [9] | Potency [13]

NC(=O)Nc1ccc(Cl)cc1
inactive: Potency [1] | Potency [3] | Potency [14] | Potency [15] | Potency [4] | Potency [6] | outcome [7] | Potency [8] | Potency [10] | Potency [11] | Potency [12] | Potency [13] | Potency (Aromatase (Homo sapiens))
